Assay results taken from PubChem BioAssay (NCI).
Compounds without any hit were thinned out: in the full panel of roughly 83,000, 20% have a hit.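 Compound tested at a single concentration for 48 hours in 96-well plates; a percent growth value below 10 was scored as active.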 Active and inactive are the calls of the source.

tested on: NCI-H23 lung; assay: NCI-60 one-dose screen, 48 h (100 = growth as untreated, 0 = no growth, -100 = all killed); details: 10 µM unless noted
Protocol: Growth inhibition of the NCI-H23 human Non-Small Cell Lung tumor cell line is measured as a screen for anti-cancer activity. Cells are grown in 96 well plates and exposed to the test compound for 48 hours. Compounds are tested at a single concentration, which is 10^-5 M for most compounds. The reported endpoint is percent growth (GI% or GIPRCNT), where numbers from 0 - 100% represent growth inhibition, and numbers from -100% - 0 represent cell death. For example, a value of 40 represents 60% growth inhibition. A value of 0 means no net growth occurred over the course of the experiment. A value of -40 indicates 40% of cells at the beginning of the experiment died by the end of the experiment. A value of -100 means all cells are dead at the end of the experiment.
NCI-60 Human Tumor Cell Lines Screen was performed using the standard one-dose NCI protocol, which is described in more detail at https://dtp.cancer.gov/discovery_development/nci-60/default.htm.
Compounds with GIPRCNT values below 10 were considered active. Activity score was based on GIPRCNT using the following formula: […]
Score is 0 for GIPRCNT values of 100 or above, 50 for GIPRCNT values of 0, and 100 for GIPRCNT values of -100.

Q: Which growth does the source give for `CC(C)OC(=O)c1ccc2[nH]c(O)c(C(=Nc3ccc(N(C)C(=O)CN4CCN(C)CC4)cc3)c3ccccc3)c2c1` here?
A: Its growth is -59.9% (active).

Q: With `O=C(Cc1ccccc1)Nc1nc(O)c(/C=C2\C(=O)C=Cc3ccccc32)s1` as the compound, how does the growth read?
A: Its growth is 90.7% (inactive).

Q: Which growth does the source give for `Cc1ccccc1Cn1cnc2ccc(-c3cc(NC(=O)c4ccc(NC5CCN(C)CC5)cc4)n[nH]3)cc21` here?
A: The growth was 75% (inactive).

Q: For `Cc1ccc(C2=Nc3c(N)ncnc3NC(c3ccc4c(c3)OCO4)C2)cc1` (stereo not given), which growth is on record?
A: The growth was 74.3% (inactive).

Q: How did the growth turn out when `COc1ccc(C(c2cc(OC)c(OC)c(OC)c2)N2CCN(c3ccccc3)CC2)cc1` (stereo not given) was run?
A: The growth was 84.4% (inactive).

Q: For `C#CCOc1cccc(Nc2ncnc3c(NC(=O)C=C)cccc23)c1`, which growth is on record?
A: The growth was 38.9% (inactive).

Q: `CC1(c2ccccc2O)NN=C(/N=C/c2cccc([N+](=O)[O-])c2)N1C(Cc1c[nH]c2ccccc12)C(=O)O` (stereo not given) was tested. Which growth did it give?
A: The growth was 80.3% (inactive).

Q: `C#CCOc1cccc(Nc2ncnc3ccc(NC(=O)CCl)cc23)c1` was tested. Which growth did it give?
A: Its growth is -66.8% (active).

Q: For `COc1ccc(-c2ccc3cnc4sc(-c5ccc(OC)cc5)nc4c3n2)cc1`, which growth is on record?
A: The growth was 91% (inactive).

Q: `O=C1Nc2ccccc2/C1=C\c1nc(-c2ccccc2)n2ccccc12` was tested. Which growth did it give?
A: Its growth is 85% (inactive).

Q: For `COc1ccc2c(c1)c(-c1noc(C(=O)c3cn(C)c4ccc(Br)cc34)n1)cn2C`, which growth is on record?
A: Its growth is 99.3% (inactive).

Q: How did the growth turn out when `CC(C)CCC[C@@H](C)[C@H]1CC[C@H]2[C@@H]3CC=C4C[C@@H](C(C(=O)O)C(=O)O)CC[C@]4(C)[C@H]3CC[C@]12C` was run?
A: The growth was -48% (active).

Q: With `O=C(N/N=C/c1ccc(F)cc1)c1ccc(C(F)(F)F)nc1Nc1cccc(C(F)(F)F)c1` as the compound, how does the growth read?
A: The growth was 11.3% (inactive).

Q: Which growth does the source give for `Cc1noc(C)c1C(=O)OCc1coc2ccccc2c1=O` here?
A: The growth was 71.3% (inactive).

Q: With `Nc1ncnc2c1N=C(c1ccc3c(c1)OCO3)CC(c1ccc([N+](=O)[O-])cc1)N2` (stereo not given) as the compound, how does the growth read?
A: The growth was 74.7% (inactive).

Q: How did the growth turn out when `c1cnc2[nH]cc(-c3csc(-c4cn(CCCN5CCOCC5)c5ccccc45)n3)c2c1` was run?
A: Its growth is 68.1% (inactive).

Q: With `O=C(Cn1cc(CN2CCCCCC2)nn1)Nc1ccc2c(ccn2Cc2ccccc2)c1` as the compound, how does the growth read?
A: The growth was 96.4% (inactive).

Q: Which growth does the source give for `O=C1/C(=C/c2ccc(Cl)cc2)COc2ccc(O)c(O)c21` here?
A: Its growth is 42.3% (inactive).

Q: For `O=C(Nc1cccnc1Nc1ccc(F)cc1)c1cn(Cc2cccc(Oc3ccccc3)c2)nn1`, which growth is on record?
A: Its growth is 74% (inactive).

Q: `COC(=O)c1c2c(c(C)[n+]([O-])c1C)C(=O)C=C(NCc1ccc(OC)cc1)C2=O` was tested. Which growth did it give?
A: The growth was -38.8% (active).

Q: With `CCSc1nc(NC)c2cc(-c3ccc(C(F)(F)F)cc3)ccc2n1` as the compound, how does the growth read?
A: Its growth is 94.3% (inactive).

Q: For `CCc1ccc(C(=O)/C=C/C23c4ccccc4C(c4ccccc42)C2C(=O)NC(=O)C23)cc1` (stereo not given), which growth is on record?
A: Its growth is 15.9% (inactive).

Q: Which growth does the source give for `Oc1c(Cl)cc(Cl)c2ccc(Cn3cc(-c4ccc(C(F)(F)F)cc4)nn3)nc12` here?
A: The growth was 83% (inactive).

Q: Which growth does the source give for `COc1ccc(OC)c(-c2c(C#N)c(-c3cccs3)nc3c2c(-c2ccccc2)nn3-c2ccccc2)c1` here?
A: The growth was 105% (inactive).

Q: How did the growth turn out when `N=C(N)c1ccc(-c2ccc(-c3ccc(F)cc3)o2)o1` was run?
A: The growth was 44.8% (inactive).

Q: `Cc1cc(=O)[nH]c2c(C#N)cnn12` was tested. Which growth did it give?
A: Its growth is 102% (inactive).

Q: With `CCNC(=O)c1[nH]cc(-c2ccccc2)c1-c1cc(OC)c2c(c1OC)OCO2` as the compound, how does the growth read?
A: Its growth is 93.8% (inactive).

Q: `CCN(c1ccc(Cl)cc1)c1nc(-c2ccc([N+](=O)[O-])cc2)cs1` was tested. Which growth did it give?
A: The growth was 92% (inactive).

Q: How did the growth turn out when `Cc1nc(N2CCOCC2)sc1S(N)(=O)=O` was run?
A: Its growth is 102% (inactive).

Q: For `Fc1ccc(Nc2nc3nonc3nc2Nc2ccc(I)cc2)cc1`, which growth is on record?
A: Its growth is -19.5% (active).

Q: Which growth does the source give for `CN1C(=O)/C(=C/c2cn(-c3ccccc3)nc2-c2ccccc2)SC1=S` here?
A: Its growth is 95.4% (inactive).

Q: Which growth does the source give for `CN(C)CCNc1nc2c3cc(Cl)ccc3nn2c2ccccc12` here?
A: The growth was 45.5% (inactive).

Q: Which growth does the source give for `Cc1nnc(-n2c(O)cc(=O)n(-c3ccccc3)c2=S)nc1/C=C/c1ccc(N(C)C)cc1` here?
A: The growth was 60.9% (inactive).

Q: For `C#Cc1cccc(Nc2ncnc3ccc(-c4cnc(N)nc4)cc23)c1`, which growth is on record?
A: Its growth is 50% (inactive).

Q: How did the growth turn out when `O=C(O)c1[nH]c(=O)[nH]c(=O)c1[N+](=O)[O-]` was run?
A: The growth was 109% (inactive).

Q: For `CCC(=C(c1ccc(OCCN2CCCC2)cc1)c1ccc(OCCN2CCCC2)cc1)c1ccc(Cl)cc1`, which growth is on record?
A: Its growth is 77.1% (inactive).

Q: For `Cc1cc2c(O)c(-c3cccc(Cl)c3)c3sc(=O)oc3c2cc1C`, which growth is on record?
A: Its growth is 12% (inactive).

Q: Which growth does the source give for `COc1ccc2[nH]cc(-c3nc(-c4c[nH]c5ccncc45)cs3)c2c1` here?
A: Its growth is 76.6% (inactive).

Q: For `COc1ccc(C(=O)Nc2cccc(C3CC(=O)c4c(cc(OC)c(OC)c4OC)O3)c2)cc1` (stereo not given), which growth is on record?
A: Its growth is 35.2% (inactive).

Q: For `O=[N+]([O-])c1ccc(S(=O)(=O)N2CCN(C3=NS(=O)(=O)c4ccccc4N3c3ccccc3)CC2)cc1`, which growth is on record?
A: Its growth is 87.2% (inactive).
